Screening data deposited in PubChem BioAssay by several laboratories.
rCAG RNA binder: r(CAG) repeat RNA binding | TO-PRO-1 dye displacement fluorescence | inhibition, % at 3 µM | hit rate 1.3% among 370,000 | AID 651821;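 active means inhibition above the plate cutoff, the mean of all test compounds on that plate plus 3 SD, cut at about 35% in these data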;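 further: 0% = DMSO alone and 100% = 100 µM mitoxantrone as full dye displacement; higher means more dye released from RNA so lower well fluorescence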
Rtt109 Vps75: inhibitors of Candida albicans Rtt109/Vps75 histone acetyltransferase. Q5AAJ8. purified Rtt109/Vps75, ThioGlo CoA-SH fluorescence, 4 h. inhibition, % at 34.9 µM. hit rate 0.16% among 330,000. AID 540336;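 active means inhibition of at least 50% in every replicate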
ABHD5 PLIN5 PPI: blocks binding of human ABHD5 to perilipin-5. Split G. princeps luciferase complementation, luminescence, 4 h. hit rate 0.78% among 360,000. inhibition, % at 4 µM;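 active means inhibition above the mean inhibition across every tested compound plus 3 SD, cut at about 22% in these data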;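 further: 0% = DMSO only wells and the 100% control is not disclosed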
LANA-H2A inh: blocks KSHV LANA binding to histone H2A/H2B. Q9QR71. cell-free LANA-H2A/H2B peptide, fluorescence polarization. inhibition, % (no concentration beside the values). hit rate 0.6% among 320,000. AID 2629; in the data active means inhibition mostly above about 10%, no sharp cut-off; inactive means mostly below about 6.7%
PRMT1 inh: PRMT1 (human) inhibition, primary screen. Q99873. recombinant PRMT1, activity-based probe fluorescence polarization. inhibition, % at 2.79 µM. hit rate 1.3% among 370,000;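 active means inhibition above about 21% made by adding two undisclosed values, limit read from the data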
ALR inh: human ALR oxidase inhibition via reduced H2O2; P55789; purified ALR, DTT oxidation, H2O2 HRP-luminol luminescence; inhibition, % (test concentration not listed); hit rate 3.8% among 290,000; AID 485317;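 active means mean replicate inhibition above about 79%, with every replicate also reaching it, limit read from the data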
Active calls of the source: *. In the library only some 5.9% were active in any assay of this set; here they are far more common.

What do the screens show for `CCOC(=O)c1cncn1[C@@H](C)c1ccccc1`?
rCAG RNA binder: 1.9; Rtt109 Vps75: 12.5; ABHD5 PLIN5 PPI: 10.7; LANA-H2A inh: -2.0; PRMT1 inh: -5.6; ALR inh: -10.4

Results for O=C(O)CCn1cc(C=C2C(=O)NC(=S)NC2=O)c(-c2ccccc2)n1 ?
rCAG RNA binder: -1.2; Rtt109 Vps75: 0.8; ABHD5 PLIN5 PPI: 7.5; LANA-H2A inh: 1.5; PRMT1 inh: 4.5; ALR inh: 87.0*

What do the screens show for `COc1cc(O)c2c(c1)/C=C/C[C@H](O)[C@H](O)[C@@H](O)/C=C/C[C@H](C)OC2=O`?
rCAG RNA binder: 2.2; PRMT1 inh: 1.6

How did O=C(NC(Cc1ccccc1)P(=O)(O)Oc1ccccc1)OCc1ccccc1 (stereo not drawn) do in these assays?
rCAG RNA binder: 5.5; PRMT1 inh: -5.9

How did CC(C)COC(=O)c1ccccc1C(=O)OCC(C)C do in these assays?
rCAG RNA binder: -6.1; Rtt109 Vps75: 6.3; ABHD5 PLIN5 PPI: 2.4; LANA-H2A inh: -0.3; PRMT1 inh: 0.5; ALR inh: -22.9

What do the screens show for `CCN(CC)c1ccc(CC2C(=O)N(C)C(=O)N(C)C2=O)cc1`?
Rtt109 Vps75: -0.4; ABHD5 PLIN5 PPI: -3.0; LANA-H2A inh: -2.7; ALR inh: 98.8*

What do the screens show for `Cc1cc(N=Nc2ccccc2C)ccc1N`?
rCAG RNA binder: 3.7; LANA-H2A inh: 2.4; PRMT1 inh: -2.7; ALR inh: 85.8*

What do the screens show for `CCOC(=O)C1(CCc2ccccc2)CCN(CC(O)CO)CC1` (stereo not drawn)?
rCAG RNA binder: -7.6; Rtt109 Vps75: -2.0; ABHD5 PLIN5 PPI: -1.4; LANA-H2A inh: -2.9; PRMT1 inh: 1.9

Results for O=C1CC(=O)N(c2cccc(Br)c2)C(=O)N1 ?
rCAG RNA binder: 16.2; Rtt109 Vps75: 6.3; ABHD5 PLIN5 PPI: 13.4; LANA-H2A inh: -6.0; PRMT1 inh: 6.7; ALR inh: 24.7

Results for COc1ccc(N2C(=O)/C(=C/c3ccc(N(C)C)o3)C(=O)NC2=S)cc1 ?
rCAG RNA binder: -48.2; Rtt109 Vps75: 3.4; ABHD5 PLIN5 PPI: 23.0*; LANA-H2A inh: -20.6; PRMT1 inh: -16.6; ALR inh: 9.8

Results for CCOC(=O)C1=C(N)Oc2cc(C)oc(=O)c2C12C(=O)N1c3c(cccc32)C(C)=CC1(C)C (stereo not drawn) ?
rCAG RNA binder: -7.4; Rtt109 Vps75: 3.9; ABHD5 PLIN5 PPI: -1.3; LANA-H2A inh: 5.8; PRMT1 inh: -1.1; ALR inh: -5.3

How did O=C1CC[C@@]2(O)[C@H]3Cc4ccc(O)c5c4[C@@]2(CCN3CC2CC2)C1O5 (stereo partly drawn) do in these assays?
rCAG RNA binder: 4.5; PRMT1 inh: -3.6

Results for O=C(N/N=C/c1c(O)n(CCc2ccc(F)cc2)c(=O)[nH]c1=O)c1ccccc1 ?
rCAG RNA binder: 6.0; ABHD5 PLIN5 PPI: -2.9; LANA-H2A inh: -6.0; PRMT1 inh: -5.4; ALR inh: -9.7

How did C=C(C=O)CC1CC(O)[C@]2(C)OC3CC4OC5C[C@]6(C)O[C@]7(C)CCC8OC9C[C@]%10(C)OC%11C(C)=CC(=O)OC%11CC%10OC9C[C@@H](C)C8OC7CC6O[C@]5(C)CC5OC5C4OC3CC2O1 (stereo partly drawn) do in these assays?
Rtt109 Vps75: -13.8; ABHD5 PLIN5 PPI: 22.1*; LANA-H2A inh: -5.6; ALR inh: 0.6

Results for O=C(NC1CC1)c1cn(Cc2ccccc2)nc1-c1ccccc1 ?
rCAG RNA binder: -3.3; Rtt109 Vps75: -10.2; ABHD5 PLIN5 PPI: 13.5; PRMT1 inh: -1.3

How did COc1cc(C(=O)N/N=C/C23CC[C@@H](O)CC2(O)CC[C@@H]2[C@@H]3CCC3(C)C(C4=CC(=O)OC4)CCC23O)ccc1O (stereo partly drawn) do in these assays?
rCAG RNA binder: -2.7; Rtt109 Vps75: 5.9; ABHD5 PLIN5 PPI: -2.2; LANA-H2A inh: 3.3; PRMT1 inh: 1.4; ALR inh: 95.3*

How did CC(C)[C@H]1C(=O)N2CCC[C@H]2[C@]2(O)O[C@](NC(=O)[C@@H]3C=C4c5cccc6[nH]cc(c56)C[C@H]4N(C)C3)(C(C)C)C(=O)N12 do in these assays?
Rtt109 Vps75: -11.7; ABHD5 PLIN5 PPI: -21.7; LANA-H2A inh: 10.6*; ALR inh: -23.3

How did Cc1cc(/C=C2\C(=O)NC(=O)N(c3ccc(Cl)cc3)C2=O)c(C)n1-c1cccc(C(=O)O)c1 do in these assays?
rCAG RNA binder: 27.2; Rtt109 Vps75: 0.3; ABHD5 PLIN5 PPI: 12.5; LANA-H2A inh: -4.3; PRMT1 inh: 20.6; ALR inh: 43.8

What do the screens show for `COc1ccccc1-n1c(O)c(/C=N/NC(=S)Nc2ccccc2)c(=O)[nH]c1=S`?
rCAG RNA binder: 8.9; Rtt109 Vps75: 9.1; ABHD5 PLIN5 PPI: -1.0; LANA-H2A inh: -5.4; PRMT1 inh: 6.7; ALR inh: 91.9*

What do the screens show for `c1cncc(-c2ccc3n2Cc2cnnn2-c2ccccc2-3)c1`?
rCAG RNA binder: -2.1; PRMT1 inh: 2.2

How did Cc1cccc(N=C2c3cc([N+](=O)[O-])ccc3-c3c2cc([N+](=O)[O-])cc3[N+](=O)[O-])c1 do in these assays?
rCAG RNA binder: 3.5; Rtt109 Vps75: 7.3; ABHD5 PLIN5 PPI: 22.1*; PRMT1 inh: -1.4

Results for COC(=O)C1=C(c2ccc(OC(F)(F)F)cc2)C[C@@H]2CC[C@H]1N2C(=O)NC1CCCCC1 ?
rCAG RNA binder: -6.2; Rtt109 Vps75: 5.4; ABHD5 PLIN5 PPI: -0.1; LANA-H2A inh: -1.7; PRMT1 inh: -3.8; ALR inh: 0.8

Results for Clc1cccc(C2NCc3ccccc3-n3cccc32)c1 (stereo not drawn) ?
rCAG RNA binder: -1.8; Rtt109 Vps75: -1.0; ABHD5 PLIN5 PPI: 2.1; LANA-H2A inh: -0.2; PRMT1 inh: -0.1; ALR inh: -9.5

Results for CN1C2CCC1C(C(=O)O)C(OC(=O)c1ccccc1)C2 (stereo not drawn) ?
rCAG RNA binder: -3.8; Rtt109 Vps75: -2.6; ABHD5 PLIN5 PPI: 5.3; PRMT1 inh: 5.5

How did O=C(NCCN1CCC2(CC1)C(=O)NCN2c1ccccc1)c1ccccc1C(F)(F)F do in these assays?
rCAG RNA binder: 0.7; PRMT1 inh: 0.8

How did CCOP(=O)(OCC)OCC do in these assays?
rCAG RNA binder: -0.4; Rtt109 Vps75: -8.2; ABHD5 PLIN5 PPI: 4.4; LANA-H2A inh: -247.0; PRMT1 inh: 1.6; ALR inh: -7.1

What do the screens show for `COc1ccc(OC(=O)N(C)C[C@@H]2OCc3cnnn3CCCC(=O)N([C@@H](C)CO)C[C@@H]2C)cc1`?
rCAG RNA binder: -0.9; ABHD5 PLIN5 PPI: -2.5; PRMT1 inh: -3.7

Results for N/C(=N\[N+](=O)[O-])N/N=C/c1ccc(O)cc1 ?
rCAG RNA binder: -0.6; Rtt109 Vps75: 4.2; ABHD5 PLIN5 PPI: 1.6; LANA-H2A inh: -0.7; PRMT1 inh: -2.9; ALR inh: 97.0*

What do the screens show for `Cc1ccccc1-c1nc(CS(=O)CC(=O)N2CCC3(CC2)OCCO3)c(C)o1` (stereo not drawn)?
rCAG RNA binder: -0.4; Rtt109 Vps75: -14.5; ABHD5 PLIN5 PPI: -4.5; LANA-H2A inh: 8.6; PRMT1 inh: -1.0; ALR inh: 99.8*

What do the screens show for `CCOC(=O)C1=C(N)Oc2cc(C)oc(=O)c2C12C(=O)N1c3c(cccc32)C(C)CC1(C)C` (stereo not drawn)?
Rtt109 Vps75: 7.5; ABHD5 PLIN5 PPI: -11.3; LANA-H2A inh: 33.4*; ALR inh: -4.6

What do the screens show for `CC(C)[C@@]1(NC(=O)[C@@H]2C[C@@H]3c4cccc5[nH]cc(c45)C[C@H]3N(C)C2)O[C@@]2(O)[C@@H]3CCCN3C(=O)[C@H](Cc3ccccc3)N2C1=O`?
rCAG RNA binder: 6.4; Rtt109 Vps75: 33.3; ABHD5 PLIN5 PPI: -4.8; LANA-H2A inh: 15.6*; PRMT1 inh: 15.2; ALR inh: -8.4

What do the screens show for `COc1c(C)cc(C(=O)C2CCCN(Cc3cccc(C)n3)C2)cc1C` (stereo not drawn)?
rCAG RNA binder: -6.0; ABHD5 PLIN5 PPI: -4.9; LANA-H2A inh: 1.9; PRMT1 inh: 0.2; ALR inh: 4.5
